Laboratory results taken from the supplement of paper PMC3545927.
The list shows a part of the results. The true hit rate is not given.

Target: furin, P09958
Test: furin cleavage Z-score vs untreated control; higher = more cleavage, active = 3.5 or more, inactive = 1 or less, 8 variable residues between constant flanks
Experimental: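 Multiplexed peptide-cDNA fusion cleavage assay. 8-mer variable peptides flanked by constant Cys-Ala (N-term) and Ala-Gly-Asn-Ala-Ser-Ala-Ser-Ala (C-term) and conjugated to a cDNA oligonucleotide were bead-immobilised via the N-terminus. They were treated with purified furin at a 1:10 enzyme:substrate ratio in 50 mM HEPES pH 7.5, 1 mM CaCl2, 100 mM NaCl for 7.5, 15 or 30 min. Released cDNA was counted by next-generation sequencing, and log counts versus no-furin controls were lowess-adjusted and converted to robust Z-scores.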

Chain of furin, P09958 (P09958 whole entry): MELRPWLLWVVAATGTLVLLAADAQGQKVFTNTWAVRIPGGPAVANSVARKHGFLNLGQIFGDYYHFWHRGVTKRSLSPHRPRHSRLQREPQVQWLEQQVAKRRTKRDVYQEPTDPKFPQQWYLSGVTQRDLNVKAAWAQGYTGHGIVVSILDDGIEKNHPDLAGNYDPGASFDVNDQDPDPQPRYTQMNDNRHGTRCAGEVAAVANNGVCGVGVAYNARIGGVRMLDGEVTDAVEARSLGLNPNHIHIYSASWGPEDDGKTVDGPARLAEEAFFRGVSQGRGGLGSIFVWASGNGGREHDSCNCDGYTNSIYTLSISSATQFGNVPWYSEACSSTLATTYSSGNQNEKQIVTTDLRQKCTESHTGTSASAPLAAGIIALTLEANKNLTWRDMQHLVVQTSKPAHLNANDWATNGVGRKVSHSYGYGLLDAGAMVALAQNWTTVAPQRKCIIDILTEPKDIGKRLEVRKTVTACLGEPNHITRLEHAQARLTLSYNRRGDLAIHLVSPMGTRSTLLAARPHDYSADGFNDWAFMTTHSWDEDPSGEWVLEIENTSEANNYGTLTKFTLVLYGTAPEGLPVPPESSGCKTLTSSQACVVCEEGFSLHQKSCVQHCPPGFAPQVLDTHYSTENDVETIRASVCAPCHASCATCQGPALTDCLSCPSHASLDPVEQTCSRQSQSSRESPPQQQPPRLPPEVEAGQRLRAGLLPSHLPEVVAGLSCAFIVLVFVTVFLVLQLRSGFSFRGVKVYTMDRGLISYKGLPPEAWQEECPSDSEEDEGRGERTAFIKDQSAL

For CAYTNVDQDLAGNASASA [HC711], the “furin cleavage Z-score” value (7.5 min) was -0.889 (inactive), the “furin cleavage Z-score” value (15 min) was -0.433 (inactive) and the “furin cleavage Z-score” value (30 min) was -0.26 (inactive).

With CALTVPASAYAGNASASA [HC253] the “furin cleavage Z-score” value (7.5 min) was 0.273 (inactive), the “furin cleavage Z-score” value (15 min) was -0.258 (inactive) and the “furin cleavage Z-score” value (30 min) was 0.0356 (inactive).

CAGPRRPMRPAGNASASA [FS-785] was tested, and the “furin cleavage Z-score” value (7.5 min) was 0.568 (inactive), the “furin cleavage Z-score” value (15 min) was -0.102 (inactive) and the “furin cleavage Z-score” value (30 min) was -1.31 (inactive).

In the case of CACGDIINGLAGNASASA [HC657], the “furin cleavage Z-score” value (7.5 min) is reported as -0.652 (inactive), the “furin cleavage Z-score” value (15 min) is reported as -0.156 (inactive) and the “furin cleavage Z-score” value (30 min) is reported as 0.306 (inactive).

For CAENDTDVFVAGNASASA [HC426], the “furin cleavage Z-score” value (7.5 min) was -0.537 (inactive), the “furin cleavage Z-score” value (15 min) was 0.514 (inactive) and the “furin cleavage Z-score” value (30 min) was -0.867 (inactive).

CAEMPRDRRRAGNASASA [FS-325] was tested, and the “furin cleavage Z-score” value (7.5 min) was -1.37 (inactive), the “furin cleavage Z-score” value (15 min) was -0.519 (inactive) and the “furin cleavage Z-score” value (30 min) was -0.0256 (inactive).

CAAPPRRKRRAGNASASA [FS-976] was tested, and the “furin cleavage Z-score” value (7.5 min) was 7.74 (active), the “furin cleavage Z-score” value (15 min) was 7.56 (active) and the “furin cleavage Z-score” value (30 min) was 5.8 (active).

CALRFRRKRRAGNASASA [FS-826] was tested, and the “furin cleavage Z-score” value (7.5 min) was 11.4 (active), the “furin cleavage Z-score” value (15 min) was 12.4 (active) and the “furin cleavage Z-score” value (30 min) was 10.4 (active).

For CACRKRRKRCAGNASASA [FS-17], the “furin cleavage Z-score” value (7.5 min) was 4.55 (active), the “furin cleavage Z-score” value (15 min) was 0.934 (inactive) and the “furin cleavage Z-score” value (30 min) was 1.07.

With CAVRNRRKRKAGNASASA [FS-1434] the “furin cleavage Z-score” value (7.5 min) was 8.59 (active), the “furin cleavage Z-score” value (15 min) was 9.19 (active) and the “furin cleavage Z-score” value (30 min) was 8.05 (active).

In the case of CALREEVSFRAGNASASA [HC1231], the “furin cleavage Z-score” value (7.5 min) is reported as -0.828 (inactive), the “furin cleavage Z-score” value (15 min) is reported as -0.657 (inactive) and the “furin cleavage Z-score” value (30 min) is reported as -0.791 (inactive).

For CAGRSEFKRCAGNASASA [FS-1331], the “furin cleavage Z-score” value (7.5 min) was -0.855 (inactive), the “furin cleavage Z-score” value (15 min) was -0.736 (inactive) and the “furin cleavage Z-score” value (30 min) was -0.471 (inactive).

With CARCQRDAMCAGNASASA [FS-2651] the “furin cleavage Z-score” value (7.5 min) was -1.14 (inactive), the “furin cleavage Z-score” value (15 min) was 0.877 (inactive) and the “furin cleavage Z-score” value (30 min) was 1.14.

In the case of CALRFCALARAGNASASA [HC620], the “furin cleavage Z-score” value (7.5 min) is reported as 1.83, the “furin cleavage Z-score” value (15 min) is reported as 0.507 (inactive) and the “furin cleavage Z-score” value (30 min) is reported as -0.572 (inactive).

CATGCVVIVGAGNASASA [HC999] was tested, and the “furin cleavage Z-score” value (7.5 min) was 0.288 (inactive), the “furin cleavage Z-score” value (15 min) was -0.105 (inactive) and the “furin cleavage Z-score” value (30 min) was 1.66.

With CATTPCCGSWAGNASASA [HC74] the “furin cleavage Z-score” value (7.5 min) was -2.07 (inactive), the “furin cleavage Z-score” value (15 min) was -0.069 (inactive) and the “furin cleavage Z-score” value (30 min) was -1.52 (inactive).

With CAEFTLLTRIAGNASASA [FS-988] the “furin cleavage Z-score” value (7.5 min) was -0.861 (inactive), the “furin cleavage Z-score” value (15 min) was -1.86 (inactive) and the “furin cleavage Z-score” value (30 min) was 0.256 (inactive).

CALRFRRKRKAGNASASA [FS-825] was tested, and the “furin cleavage Z-score” value (7.5 min) was 9.84 (active), the “furin cleavage Z-score” value (15 min) was 11 (active) and the “furin cleavage Z-score” value (30 min) was 8.47 (active).

CALIFCHSKKAGNASASA [HC856] was tested, and the “furin cleavage Z-score” value (7.5 min) was -0.592 (inactive), the “furin cleavage Z-score” value (15 min) was -0.736 (inactive) and the “furin cleavage Z-score” value (30 min) was -0.784 (inactive).

For CAMEEMSQHLAGNASASA [HC8], the “furin cleavage Z-score” value (7.5 min) was 1.27, the “furin cleavage Z-score” value (15 min) was 1.33 and the “furin cleavage Z-score” value (30 min) was 0.916 (inactive).

CAAAIREKRAAGNASASA [FS-153] was tested, and the “furin cleavage Z-score” value (7.5 min) was 10.5 (active), the “furin cleavage Z-score” value (15 min) was 11.2 (active) and the “furin cleavage Z-score” value (30 min) was 8.65 (active).

With CAAAILRRHVAGNASASA [HC1110] the “furin cleavage Z-score” value (7.5 min) was -1.81 (inactive), the “furin cleavage Z-score” value (15 min) was 1.42 and the “furin cleavage Z-score” value (30 min) was 1.16.

In the case of CALASHPKRAAGNASASA [FS-1355], the “furin cleavage Z-score” value (7.5 min) is reported as -0.0202 (inactive), the “furin cleavage Z-score” value (15 min) is reported as 0.46 (inactive) and the “furin cleavage Z-score” value (30 min) is reported as -0.107 (inactive).

CALADREKRAAGNASASA [FS-683] was tested, and the “furin cleavage Z-score” value (7.5 min) was 5.37 (active), the “furin cleavage Z-score” value (15 min) was 7.31 (active) and the “furin cleavage Z-score” value (30 min) was 4.83 (active).

For CAEMVTSTWVAGNASASA [HC2166], the “furin cleavage Z-score” value (7.5 min) was -0.179 (inactive), the “furin cleavage Z-score” value (15 min) was 0.272 (inactive) and the “furin cleavage Z-score” value (30 min) was -0.181 (inactive).

For CACSGGAYDIAGNASASA [HC813], the “furin cleavage Z-score” value (7.5 min) was -0.539 (inactive), the “furin cleavage Z-score” value (15 min) was -1.15 (inactive) and the “furin cleavage Z-score” value (30 min) was 0.556 (inactive).

In the case of CAVVLLLFAGAGNASASA [HC347], the “furin cleavage Z-score” value (7.5 min) is reported as -2.22 (inactive), the “furin cleavage Z-score” value (15 min) is reported as 0.376 (inactive) and the “furin cleavage Z-score” value (30 min) is reported as -0.682 (inactive).

With CALAARKRRQAGNASASA [FS-604] the “furin cleavage Z-score” value (7.5 min) was 12.2 (active), the “furin cleavage Z-score” value (15 min) was 12.1 (active) and the “furin cleavage Z-score” value (30 min) was 10 (active).

CAPPRRKRRQAGNASASA [FS-71] was tested, and the “furin cleavage Z-score” value (7.5 min) was 8.73 (active), the “furin cleavage Z-score” value (15 min) was 9.48 (active) and the “furin cleavage Z-score” value (30 min) was 8.32 (active).

For CALLQTASRQAGNASASA [HC1028], the “furin cleavage Z-score” value (7.5 min) was 0.222 (inactive), the “furin cleavage Z-score” value (15 min) was 0.569 (inactive) and the “furin cleavage Z-score” value (30 min) was 0.432 (inactive).

With CALLADARVCAGNASASA [HC523] the “furin cleavage Z-score” value (7.5 min) was 0.91 (inactive), the “furin cleavage Z-score” value (15 min) was -0.28 (inactive) and the “furin cleavage Z-score” value (30 min) was -1.13 (inactive).

CALLARDRRQAGNASASA [FS-1025] was tested, and the “furin cleavage Z-score” value (7.5 min) was 6.87 (active), the “furin cleavage Z-score” value (15 min) was 9.4 (active) and the “furin cleavage Z-score” value (30 min) was 7.76 (active).

With CALAALAAYCAGNASASA [HC994] the “furin cleavage Z-score” value (7.5 min) was 0.554 (inactive), the “furin cleavage Z-score” value (15 min) was 1.14 and the “furin cleavage Z-score” value (30 min) was 0.545 (inactive).

With CAHGLSAFSLAGNASASA [HC1604] the “furin cleavage Z-score” value (7.5 min) was 0.973 (inactive), the “furin cleavage Z-score” value (15 min) was 0.919 (inactive) and the “furin cleavage Z-score” value (30 min) was 1.37.

With CAVVYCSMSYAGNASASA [HC2029] the “furin cleavage Z-score” value (7.5 min) was -0.409 (inactive), the “furin cleavage Z-score” value (15 min) was -0.331 (inactive) and the “furin cleavage Z-score” value (30 min) was 0.819 (inactive).

With CASTEDLVNLAGNASASA [HC1098] the “furin cleavage Z-score” value (7.5 min) was 0.352 (inactive), the “furin cleavage Z-score” value (15 min) was -0.11 (inactive) and the “furin cleavage Z-score” value (30 min) was -0.537 (inactive).

CAVVCCEMSYAGNASASA [HC113] was tested, and the “furin cleavage Z-score” value (7.5 min) was 1.04, the “furin cleavage Z-score” value (15 min) was -0.157 (inactive) and the “furin cleavage Z-score” value (30 min) was 2.06.

For CAKGYRGKRAAGNASASA [FS-448], the “furin cleavage Z-score” value (7.5 min) was 9.98 (active), the “furin cleavage Z-score” value (15 min) was 9.64 (active) and the “furin cleavage Z-score” value (30 min) was 8.26 (active).

For CAAKQRGKRAAGNASASA [FS-578], the “furin cleavage Z-score” value (7.5 min) was 7.85 (active), the “furin cleavage Z-score” value (15 min) was 6.99 (active) and the “furin cleavage Z-score” value (30 min) was 6.51 (active).

In the case of CAEFKRCWKGAGNASASA [FS-2859], the “furin cleavage Z-score” value (7.5 min) is reported as -0.792 (inactive), the “furin cleavage Z-score” value (15 min) is reported as 0.463 (inactive) and the “furin cleavage Z-score” value (30 min) is reported as -0.89 (inactive).

In the case of CAPLPRPRRSAGNASASA [FS-473], the “furin cleavage Z-score” value (7.5 min) is reported as 6.49 (active), the “furin cleavage Z-score” value (15 min) is reported as 5.07 (active) and the “furin cleavage Z-score” value (30 min) is reported as 4.07 (active).

With CAPRDRPRRSAGNASASA [FS-1384] the “furin cleavage Z-score” value (7.5 min) was 12.7 (active), the “furin cleavage Z-score” value (15 min) was 13.7 (active) and the “furin cleavage Z-score” value (30 min) was 10.6 (active).

CAATPRPRRSAGNASASA [FS-980] was tested, and the “furin cleavage Z-score” value (7.5 min) was 11.1 (active), the “furin cleavage Z-score” value (15 min) was 11.2 (active) and the “furin cleavage Z-score” value (30 min) was 7.55 (active).

With CALCARPRRSAGNASASA [FS-348] the “furin cleavage Z-score” value (7.5 min) was 10.1 (active), the “furin cleavage Z-score” value (15 min) was 10.4 (active) and the “furin cleavage Z-score” value (30 min) was 9.44 (active).

In the case of CAQPPRPFRSAGNASASA [FS-704], the “furin cleavage Z-score” value (7.5 min) is reported as -0.352 (inactive), the “furin cleavage Z-score” value (15 min) is reported as 1.58 and the “furin cleavage Z-score” value (30 min) is reported as -0.0165 (inactive).
